# ± gives the standard deviation of the averaged measurements. Targets with the largest changes are over-represented here; the source holds about 5,400 in all.
# Target: T1, ACLY (UniProt P53396)
# T1 sequence (whole entry): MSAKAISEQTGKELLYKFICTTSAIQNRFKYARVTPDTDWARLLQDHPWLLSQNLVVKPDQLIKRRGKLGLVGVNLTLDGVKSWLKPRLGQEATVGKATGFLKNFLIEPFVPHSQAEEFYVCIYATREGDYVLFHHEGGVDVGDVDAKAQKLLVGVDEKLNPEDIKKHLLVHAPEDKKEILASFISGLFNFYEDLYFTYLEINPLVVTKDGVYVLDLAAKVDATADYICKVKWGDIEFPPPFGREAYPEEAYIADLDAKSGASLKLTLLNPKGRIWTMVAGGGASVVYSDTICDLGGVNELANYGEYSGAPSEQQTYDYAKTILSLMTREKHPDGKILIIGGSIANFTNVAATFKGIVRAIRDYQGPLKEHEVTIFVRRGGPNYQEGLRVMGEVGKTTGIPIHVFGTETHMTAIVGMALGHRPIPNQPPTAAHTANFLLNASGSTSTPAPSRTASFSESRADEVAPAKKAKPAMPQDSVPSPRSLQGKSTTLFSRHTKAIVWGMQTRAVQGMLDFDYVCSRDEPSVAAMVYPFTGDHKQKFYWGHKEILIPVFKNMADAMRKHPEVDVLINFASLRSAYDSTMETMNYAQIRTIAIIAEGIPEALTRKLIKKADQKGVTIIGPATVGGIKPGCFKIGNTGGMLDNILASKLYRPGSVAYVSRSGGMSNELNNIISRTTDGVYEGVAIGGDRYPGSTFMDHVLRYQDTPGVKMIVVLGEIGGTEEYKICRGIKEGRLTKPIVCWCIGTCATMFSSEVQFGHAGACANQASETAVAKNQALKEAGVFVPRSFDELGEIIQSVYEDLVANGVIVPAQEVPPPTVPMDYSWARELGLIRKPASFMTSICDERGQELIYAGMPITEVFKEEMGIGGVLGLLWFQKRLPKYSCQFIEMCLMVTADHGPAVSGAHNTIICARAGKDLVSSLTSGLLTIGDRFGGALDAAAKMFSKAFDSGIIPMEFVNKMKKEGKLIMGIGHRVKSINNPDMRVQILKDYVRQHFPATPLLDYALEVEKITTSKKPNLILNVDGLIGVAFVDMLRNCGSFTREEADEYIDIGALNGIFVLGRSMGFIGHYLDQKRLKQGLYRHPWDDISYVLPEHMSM
# Assay: NP40-soluble protein abundance relative to vehicle (solubility fold change) (ratio); higher = more soluble protein in presence of GTP
# Description: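 Solubility proteome profiling in Jurkat crude lysate. Lysate was treated with Mg-GTP (0.1-10 mM) for 10 min at room temperature and 3 min at 37 °C, then solubilised with 0.8% NP40 and benzonase, followed by ultracentrifugation. Proteins were quantified by TMT10 LC-MS/MS; the value is the NP40-soluble abundance relative to the NP40-processed vehicle, from 3 independent experiments.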
structure (smiles),measurement,setting,value
Nc1nc2c(ncn2[C@@H]2O[C@H](COP(=O)(O)OP(=O)(O)OP(=O)(O)O)[C@@H](O)[C@H]2O)c(=O)[nH]1 [guanosine triphosphate],NP40-soluble protein abundance,concentration: 0.1mM,1.06 ± 0.044
same,NP40-soluble protein abundance,concentration: 0.5mM,1.08 ± 0.088
same,NP40-soluble protein abundance,concentration: 1mM,0.972 ± 0.084
same,NP40-soluble protein abundance,concentration: 2mM,0.968 ± 0.11
same,NP40-soluble protein abundance,concentration: 4mM,0.991 ± 0.084
same,NP40-soluble protein abundance,concentration: 6mM,0.963 ± 0.11
same,NP40-soluble protein abundance,concentration: 8mM,0.97 ± 0.065
same,NP40-soluble protein abundance,concentration: 10mM,0.906 ± 0.07
